Compound activity (PubChem)
HP1b chromo inh = HTS for Inhibitors of HP1-beta Chromodomain Interactions with Methylated Histone Tails; AlphaScreen HP1-beta / biotin-H3K9me3 peptide binding; Potency, µM (top dose mostly 114 µM), actives largely listed as inhibitors; 390,000 tested, 0.56% active; AID 540317, 2011; note: nearly all actives have a fitted effect of over 70% in size
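HP1-beta protein (50 nM final) preincubated 30 min at room temperature with biotinylated H3(1-18)K9me3 peptide (50 nM) in PBS pH 7.4, 0.01% Tween-20, then compound added for 30 min. AlphaScreen streptavidin donor/nickel chelate acceptor beads (10 ug/mL final), 30 min dark, luminescence read.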
JMJD2A Tudor = qHTS Assay for Inhibitors of JMJD2A-Tudor Domain; Lysine-specific demethylase 4A (Homo sapiens), O75164; AlphaScreen JMJD2A-Tudor / H3K4me3 peptide binding; Potency, µM (series often up to 114 µM), actives largely listed as inhibitors; 390,000 tested, 4.4% active; AID 504339, 2011; note: nearly all actives have a fitted effect of over 50% in size
L3MBTL1 block = qHTS Assay for the Inhibitors of L3MBTL1; Lethal(3)malignant brain tumor-like protein 1 (Homo sapiens), Q9Y468; AlphaScreen L3MBTL1–H3K9me1 peptide binding; Potency, µM (titrated, usually from 57.1 µM), most hits filed as inhibitors; 230,000 tested, 0.66% active; note: nearly all actives have a fitted effect of over 60% in size
Target sequence (Q9Y468 whole entry, looked up): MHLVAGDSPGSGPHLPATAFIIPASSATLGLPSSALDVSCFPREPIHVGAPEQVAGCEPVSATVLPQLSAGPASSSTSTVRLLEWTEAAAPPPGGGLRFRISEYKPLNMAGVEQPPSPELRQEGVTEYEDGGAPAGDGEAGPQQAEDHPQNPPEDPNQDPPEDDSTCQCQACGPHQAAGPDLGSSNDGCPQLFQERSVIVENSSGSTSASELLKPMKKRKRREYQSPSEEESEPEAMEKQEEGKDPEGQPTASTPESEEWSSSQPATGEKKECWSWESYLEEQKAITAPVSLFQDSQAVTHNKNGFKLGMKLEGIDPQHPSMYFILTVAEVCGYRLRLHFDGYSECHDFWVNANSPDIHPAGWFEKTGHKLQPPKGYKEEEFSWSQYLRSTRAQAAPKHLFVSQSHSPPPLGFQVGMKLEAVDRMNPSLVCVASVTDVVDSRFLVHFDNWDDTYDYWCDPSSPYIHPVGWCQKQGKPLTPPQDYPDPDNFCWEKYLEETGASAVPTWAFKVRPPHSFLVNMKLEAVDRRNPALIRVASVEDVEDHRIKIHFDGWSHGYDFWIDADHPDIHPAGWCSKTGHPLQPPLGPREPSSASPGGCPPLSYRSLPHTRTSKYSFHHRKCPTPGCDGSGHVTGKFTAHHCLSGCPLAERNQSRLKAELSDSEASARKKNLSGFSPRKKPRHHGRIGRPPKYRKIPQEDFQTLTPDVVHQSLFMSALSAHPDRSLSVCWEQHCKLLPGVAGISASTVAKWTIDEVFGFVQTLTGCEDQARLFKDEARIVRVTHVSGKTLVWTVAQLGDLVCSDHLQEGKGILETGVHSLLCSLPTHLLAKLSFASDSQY
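Read-out is AlphaScreen signal from streptavidin donor and nickel chelate acceptor beads (10 ug/mL final each) bridging L3MBTL1 (50 nM) and biotinylated K9-monomethylated H3(1-15) peptide (75 nM), after 30 min compound exposure at room temperature.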
GLS inhibitor = qHTS for Inhibitors of Glutaminase (GLS); AID 624170, 2012; Potency, µM (series often up to 45.5 µM), usual class: inhibitors; 410,000 tested, 0.21% active; GLS enzymatic activity, qHTS titration
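Assay buffer: 45 mM KH2PO4 pH 8.2, 0.02% Tween-20. hKGA acts on L-glutamine (1 mM solution added); product glutamate is reported by an oxidase/peroxidase Amplex Red coupling, with fluorescence taken at baseline and 30 min.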
BAZ2B block = qHTS Assay for Inhibitors of BAZ2B | Bromodomain adjacent to zinc finger domain protein 2B (Homo sapiens), Q9UIF8 | AlphaScreen BAZ2B-H3K14Ac peptide displacement | Potency, µM (doses to about 114 µM), usual class: inhibitors | 360,000 tested, 4.4% active | AID 504333, 2011; note: nearly all actives have a fitted effect of over 60% in size
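AlphaScreen luminescence quantifies BAZ2B engagement of H3K14Ac peptide; the protein and biotinylated peptide are both at 50 nM final, buffer PBS pH 7.4 with 0.01% Tween-20, all steps at room temperature.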
G9a block = qHTS Assay for Inhibitors of Histone Lysine Methyltransferase G9a; Histone-lysine N-methyltransferase EHMT2 (Homo sapiens), Q96KQ7; G9a H3K9 monomethylation, AlphaScreen, 2 h; Potency, µM (top dose mostly 102 µM), most hits filed as inhibitors; 350,000 tested, 8.8% active; AID 504332, 2011; note: nearly all actives have a fitted effect of over 75% in size
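Step 1: enzyme (final 20 nM) with compound, 15 min RT. Step 2: substrate peptide 500 nM and SAM 20 uM, 2 h RT. Step 3: anti-H3K9me1 antibody and AlphaScreen beads, 10 min, then plate read.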
A number is an active result; ! = not confirmed by another sample; [ ] = another dose, or the depositor's remark. Shown are actives, neighbours in structure and some others; about 10% of the full set was active somewhere. Calls come from the whole dose curve; as a rule, active = well fitted curve in the direction sought with a large enough effect; inconclusive = small, poorly fitted or top-dose-only effect, or another doubt; inactive = no such curve, though single readings can be large; an effect the other way counts as inactive or inconclusive.

What do the screens show for `Cc1ccc(C2C(C#N)=C(N)Oc3nc(-c4ccccc4)[nH]c32)o1` (stereo not given)?
HP1b chromo inh: inactive; JMJD2A Tudor: inactive; L3MBTL1 block: inactive; GLS inhibitor: inactive; BAZ2B block: inactive; G9a block: 50.1µM

Results for O=C1c2ccccc2[C@@H]2CC(O)C(O)CCN12 (stereo not given in full) ?
HP1b chromo inh: inactive; JMJD2A Tudor: inactive; L3MBTL1 block: inactive; GLS inhibitor: inactive

How did O=C(CNc1ccc2ccccc2c1)N/N=C/c1ccncc1 do in these assays?
HP1b chromo inh: inactive; JMJD2A Tudor: inactive; GLS inhibitor: inactive; BAZ2B block: inactive; G9a block: 1.4µM

How did COc1ccc(-n2c(Cc3cccn3C)nnc2SCC(=O)Nc2cccc(NC(C)=O)c2)cc1 do in these assays?
HP1b chromo inh: inactive; JMJD2A Tudor: inactive; L3MBTL1 block: inactive; GLS inhibitor: inactive; BAZ2B block: inconclusive; G9a block: inactive[2.33 µM]

How did Nc1nc(=S)c2ncn(C3CCCC3)c2[nH]1 do in these assays?
HP1b chromo inh: inconclusive; JMJD2A Tudor: 50µM; L3MBTL1 block: inactive; GLS inhibitor: inconclusive; BAZ2B block: inconclusive; G9a block: inactive[0.501 µM]

How did O=C(NCCc1ccccc1)c1ccc2c(c1)CCN2S(=O)(=O)c1ccc(Cl)cc1 do in these assays?
HP1b chromo inh: inactive; JMJD2A Tudor: inactive; GLS inhibitor: inactive; BAZ2B block: inactive; G9a block: inactive

Results for COc1ccccc1CCC(=O)N(CCC1=CCCCC1)c1c(N)n(Cc2ccccc2)c(=O)[nH]c1=O ?
HP1b chromo inh: inactive; JMJD2A Tudor: inactive; L3MBTL1 block: inactive; GLS inhibitor: inactive; BAZ2B block: inactive; G9a block: 50µM

How did COc1ccc([N+](=O)[O-])cc1NC(=S)NC(NC(C)=O)C(Cl)(Cl)Cl (stereo not given) do in these assays?
HP1b chromo inh: inactive; JMJD2A Tudor: inactive; L3MBTL1 block: inactive; GLS inhibitor: inactive; BAZ2B block: inactive; G9a block: 39.8µM

How did COc1nccnc1NS(=O)(=O)c1ccc(N/C=C2\CCCCC2=O)cc1 do in these assays?
HP1b chromo inh: inactive; JMJD2A Tudor: inactive; L3MBTL1 block: inactive; GLS inhibitor: inactive; BAZ2B block: inconclusive; G9a block: 50µM

Results for CCc1ccc2c(c1)C(NC(C)=O)C(=O)N2CCN1CCOCC1 (stereo not given) ?
HP1b chromo inh: inactive; JMJD2A Tudor: 10µM; GLS inhibitor: 5µM; BAZ2B block: 13µM; G9a block: 28µM

How did COc1ccc2cc3cc(C(=O)N4CCN(c5ccccc5F)CC4)oc3nc2c1 do in these assays?
HP1b chromo inh: inactive; JMJD2A Tudor: inactive; GLS inhibitor: inactive; G9a block: inactive

What do the screens show for `O=C(Cn1ncc(Cl)c(Cl)c1=O)N1CCN(S(=O)(=O)c2ccc3ccccc3c2)CC1`?
HP1b chromo inh: inactive; JMJD2A Tudor: inactive; L3MBTL1 block: inactive; GLS inhibitor: inactive; BAZ2B block: inactive; G9a block: 44.7µM

Results for CC(/C=N/NC(=O)c1cc(C2CC2)[nH]n1)=C\c1ccccc1 ?
HP1b chromo inh: inactive; JMJD2A Tudor: inactive; GLS inhibitor: inactive; BAZ2B block: inactive; G9a block: inactive

Results for O=C(Nc1ncn[nH]1)c1ccccc1Br ?
HP1b chromo inh: inactive; JMJD2A Tudor: inactive; L3MBTL1 block: inactive; GLS inhibitor: inactive; BAZ2B block: inactive; G9a block: inactive

How did COc1ccc(-c2cc3c(=O)n(CC(=O)Nc4cc(C)ccc4C)ccn3n2)cc1 do in these assays?
HP1b chromo inh: inactive; JMJD2A Tudor: inactive; GLS inhibitor: inactive; BAZ2B block: inactive; G9a block: inactive[12.7 µM]

What do the screens show for `CO/N=C/c1ccc(N2CCN(C(=O)c3ccc(F)cc3)CC2)c([N+](=O)[O-])c1`?
HP1b chromo inh: inactive; JMJD2A Tudor: inconclusive; L3MBTL1 block: inactive; GLS inhibitor: inactive; BAZ2B block: inconclusive; G9a block: 45µM

How did COc1ccc(NC(=O)C2CCN(C3=NS(=O)(=O)C(c4ccc(C)c(C)c4)=C3C)CC2)c(OC)c1 do in these assays?
HP1b chromo inh: inconclusive; JMJD2A Tudor: inactive; GLS inhibitor: inactive; BAZ2B block: inactive; G9a block: inactive

What do the screens show for `CCOC(=O)N1CCN(S(=O)(=O)c2ccc(C(=O)N(CCN(C)C)c3nc4c(C)cccc4s3)cc2)CC1`?
HP1b chromo inh: inactive; JMJD2A Tudor: inconclusive; GLS inhibitor: inactive; BAZ2B block: inconclusive; G9a block: 45µM

How did COc1ccc2nc3cc(Cl)ccc3c(Nc3cc(C(C)C)c(O)cc3C)c2c1 do in these assays?
HP1b chromo inh: inactive; JMJD2A Tudor: inconclusive; L3MBTL1 block: inconclusive; GLS inhibitor: inactive; BAZ2B block: inconclusive; G9a block: inactive

Results for COc1cc(CNn2cn[nH]c2=S)cc(Cl)c1OCc1ccccc1 ?
HP1b chromo inh: inactive; JMJD2A Tudor: inactive; L3MBTL1 block: inactive; GLS inhibitor: inconclusive; BAZ2B block: inactive; G9a block: 10µM

How did CCOC(=O)c1nn(-c2ccccc2)c(=O)cc1OCC(=O)Nc1cc(C)ccc1OC do in these assays?
HP1b chromo inh: inactive; JMJD2A Tudor: inactive; L3MBTL1 block: inactive; GLS inhibitor: 7.9µM; BAZ2B block: inactive; G9a block: inactive

How did S=C(NC1CCCCC1)N1CCC([C@H]2C=NC=N2)CC1 do in these assays?
G9a block: inactive[21.5 µM]

What do the screens show for `COc1ccc(NC(=S)N2CCN(S(=O)(=O)c3ccc(OC)cc3)CC2)cc1`?
HP1b chromo inh: inactive; JMJD2A Tudor: 89.1µM; GLS inhibitor: inactive; BAZ2B block: inconclusive

Results for Cc1cc(NC(=O)N2CCC(CN3CCCCCC3)CC2)ccc1Br ?
HP1b chromo inh: inactive; JMJD2A Tudor: inactive; GLS inhibitor: inactive; BAZ2B block: inactive; G9a block: inactive

Results for COc1ccc(C(=O)c2c(N)c(C(=O)Nc3ccccc3Cl)c3ccccn23)cc1 ?
HP1b chromo inh: inactive; JMJD2A Tudor: inactive; GLS inhibitor: inactive; BAZ2B block: inactive; G9a block: inactive

How did Cc1ccc2c(c1)N(C(=O)C1CCN(S(=O)(=O)c3c(C)noc3/C=C/c3ccccc3F)CC1)CCO2 do in these assays?
HP1b chromo inh: inactive; JMJD2A Tudor: inactive; GLS inhibitor: inactive; BAZ2B block: inactive; G9a block: inactive

Results for CC(=O)Nc1ccc(S(=O)(=O)N(C)CC(=O)Nc2ccccc2N2CCCC2)cc1 ?
HP1b chromo inh: inactive; JMJD2A Tudor: inactive; L3MBTL1 block: inactive; GLS inhibitor: inactive; BAZ2B block: inactive; G9a block: 44.7µM

What do the screens show for `O=C(CCc1ccccc1)NCc1ccccc1`?
HP1b chromo inh: inactive; JMJD2A Tudor: inactive; GLS inhibitor: inactive; BAZ2B block: inactive; G9a block: inactive

What do the screens show for `COC(=O)c1ccc(NC(=O)CSc2nncn2C)cc1`?
HP1b chromo inh: inactive; JMJD2A Tudor: inactive; L3MBTL1 block: inactive; GLS inhibitor: inactive; BAZ2B block: inactive; G9a block: inactive[2.33 µM]

Results for CCOc1ccc2cc(C#N)c(SCC(=O)N3CCOCC3)nc2c1 ?
HP1b chromo inh: inactive; JMJD2A Tudor: inactive; L3MBTL1 block: inactive; GLS inhibitor: inactive; BAZ2B block: inactive; G9a block: 50µM
